Data: PubChem BioAssay (NCATS)
Results filed as inconclusive are left out. Active and inactive are the calls of the source. Unless noted, calls come from the whole dose curve; as a rule, active = well fitted curve in the direction sought with a large enough effect; inconclusive = small, poorly fitted or top-dose-only effect, or another doubt; inactive = no such curve, though single readings can be large; an effect the other way counts as inactive or inconclusive.

Assays:
[1] = qHTS assay for measurement of the activity of small molecule inhibitors on Zika virus induced Caspase-3 activity in human astrocytoma cells (AID 1224859)
In short: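 A cell-based luminescent caspase-3/7 assay used SNB-19 cells infected with ZIKV (2 FFU/cell) for 6 h following 1 h compound pretreatment.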

[2] = qHTS assay to identify small molecule inhibitors of chordoma cells - UCH-1 (AID 1259355); note: nearly all actives have a fitted effect of over 55% in size
In short: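 Seed 800 cells per well; incubate overnight at 37 C, 5% CO2. Add test compounds (15 concentrations), then the auranofin–topoisomerase-agent combination. Incubate 48hr, add CellTiter-Glo, wait 30min, read luminescence.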

[3] = qHTS assay to identify small molecule inhibitors of chordoma cells - UCH-2 (AID 1259356); note: series mostly up to about 46 µM
[4] = biological target: Atrial natriuretic peptide receptor 1 (Homo sapiens) (UniProt P16066); assay: Natriuretic polypeptide receptor (hNpr1) antagonism - Pilot screen (AID 1347049; calls by dose curve;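 note: agonist-evoked cGMP luminescence read 20 min after hNppA addition; series mostly up to about 58 µM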)
In short: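 Readout is cGMP-driven firefly luciferase luminescence in HEK293 cells carrying hNpr1 and a PDE5-domain GloSensor, read before and 20 min after 0.1 nM hNppA stimulation. Cells had 2% substrate reagent for 2 h and test compound for 30 min.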

[5] = P-glycoprotein substrates identified in KB-8-5-11 adenocarcinoma cell line, qHTS therapeutic library screen (AID 1346987); note: series mostly up to about 44 µM; nearly all actives have a fitted effect of over 65% in size
In short: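 KB-8-5-11: colchicine-selected sub-line of KB-3-1 over-expressing P-gp; assay medium lacked colchicine. 72 h drug exposure at 37 degree C, CellTiter-Glo.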

[6] = Natriuretic polypeptide receptor (hNpr1) antagonism - Pilot counterscreen GloSensor control cell line (AID 1347045; calls by dose curve; note: potency is the fitted concentration of half-maximal effect)
In short: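 HEK293 cells carrying the GloSensor cGMP sensor (GIP/pGS-40F) were loaded with 2% GloSensor reagent for 2 h, exposed to compounds for 30 min, and then stimulated with 50 uM sodium nitroprusside for 20 min at room temperature.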

Measured: Potency

Chain of Atrial natriuretic peptide receptor 1 (Homo sapiens) (P16066 whole entry, looked up): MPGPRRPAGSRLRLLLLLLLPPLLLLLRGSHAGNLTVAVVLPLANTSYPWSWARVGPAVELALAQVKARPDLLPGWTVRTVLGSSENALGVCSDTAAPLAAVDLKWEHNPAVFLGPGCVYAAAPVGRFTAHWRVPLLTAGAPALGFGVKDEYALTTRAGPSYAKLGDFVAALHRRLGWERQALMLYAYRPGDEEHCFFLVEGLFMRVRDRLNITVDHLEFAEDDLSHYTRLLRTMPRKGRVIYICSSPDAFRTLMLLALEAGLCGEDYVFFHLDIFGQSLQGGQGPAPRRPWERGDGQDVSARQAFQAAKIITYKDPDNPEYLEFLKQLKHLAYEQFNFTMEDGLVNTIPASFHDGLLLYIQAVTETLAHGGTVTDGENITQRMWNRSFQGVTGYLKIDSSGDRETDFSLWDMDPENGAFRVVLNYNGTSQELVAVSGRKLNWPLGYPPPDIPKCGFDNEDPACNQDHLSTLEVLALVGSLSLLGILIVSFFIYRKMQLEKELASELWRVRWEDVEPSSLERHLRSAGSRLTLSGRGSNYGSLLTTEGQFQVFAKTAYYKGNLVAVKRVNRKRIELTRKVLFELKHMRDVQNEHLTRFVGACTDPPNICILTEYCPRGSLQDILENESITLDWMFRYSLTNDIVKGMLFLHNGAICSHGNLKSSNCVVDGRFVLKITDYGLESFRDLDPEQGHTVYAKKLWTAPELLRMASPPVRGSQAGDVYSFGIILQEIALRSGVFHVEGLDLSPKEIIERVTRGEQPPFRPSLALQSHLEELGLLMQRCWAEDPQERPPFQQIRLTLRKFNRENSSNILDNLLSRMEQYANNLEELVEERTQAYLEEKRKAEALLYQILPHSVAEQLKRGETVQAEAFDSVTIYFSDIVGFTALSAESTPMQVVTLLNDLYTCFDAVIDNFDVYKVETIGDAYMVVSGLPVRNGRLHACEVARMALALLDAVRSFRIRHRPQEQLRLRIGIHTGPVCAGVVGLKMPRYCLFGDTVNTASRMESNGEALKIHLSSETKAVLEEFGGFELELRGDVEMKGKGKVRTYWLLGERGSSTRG

CC1=C(C)C(=O)C(CCCCC#CCCCC#CCO)=C(C)C1=O
inactive: [1] | [2] | [3] | [4]

CN(C)[C@@H]1C(=O)C(C(N)=O)=C(O)[C@@]2(O)C(=O)C3=C(O)c4c(O)ccc(Cl)c4[C@@H](O)[C@H]3C[C@@H]12
inactive: [1] | [2] | [5] | [6] | [4]

CN(C)CCCN1c2ccccc2Sc2ccc(C(F)(F)F)cc21
inactive: [1] | [2] | [3] | [4]

CN1C(=O)CC[C@H]1c1cccnc1
inactive: [1] | [2] | [5] | [6] | [4]

C[N+](C)(C)CCOC(=O)CCC(=O)OCC[N+](C)(C)C
inactive: [1] | [2] | [5] | [6] | [4]

Nc1c2c(nc3ccccc13)CCCC2O (stereo not given)
inactive: [1] | [2] | [3] | [6] | [4]

NC/C=C/C(=O)O
inactive: [1] | [2] | [5] | [6] | [4]

CN(C)CCCN1c2ccccc2Sc2ccccc21
inactive: [1] | [2] | [3] | [6] | [4]

NCCCNCCSP(=O)(O)O
inactive: [1] | [2] | [3] | [6] | [4]

NC(=O)N1c2ccccc2C=Cc2ccccc21
inactive: [1] | [3] | [4]

CC(C)(Oc1ccc(CCNC(=O)c2ccc(Cl)cc2)cc1)C(=O)O
inactive: [1] | [2] | [6] | [4]

Cc1nc2sccn2c(=O)c1CCN1CCC(=C(c2ccc(F)cc2)c2ccc(F)cc2)CC1
inactive: [1] | [2] | [4]

COc1cc(C(=O)OCCCN2CCCN(CCCOC(=O)c3cc(OC)c(OC)c(OC)c3)CC2)cc(OC)c1OC
inactive: [1] | [6] | [4]

CN1C[C@H](C(=O)N[C@]2(C)O[C@@]3(O)[C@@H]4CCCN4C(=O)[C@H](Cc4ccccc4)N3C2=O)C[C@@H]2c3cccc4[nH]cc(c34)C[C@H]21
inactive: [1] | [5] | [6] | [4]

Fc1ccc(C(c2ccc(F)cc2)N2CCN(C/C=C/c3ccccc3)CC2)cc1
inactive: [1] | [2] | [6] | [4]

CCC(=O)c1ccc2c(c1)N(CCCN(C)C)c1ccccc1S2
inactive: [1] | [2] | [6] | [4]

CN/C(=C\[N+](=O)[O-])NCCSCc1ccc(CN(C)C)o1
inactive: [1] | [2] | [6] | [4]

c1cnc(N2CCN(Cc3ccc4c(c3)OCO4)CC2)nc1
inactive: [1] | [2] | [6] | [4]

COC(=O)C1=C(C)NC(C)=C(C(=O)OCCN(C)Cc2ccccc2)C1c1cccc([N+](=O)[O-])c1 (stereo not given)
inactive: [1] | [2]
active: [6] 16.5 µM

CC(=O)OCC1=C(C(=O)O)N2C(=O)[C@@H](NC(=O)Cc3cccs3)[C@H]2SC1
inactive: [1] | [2] | [6] | [4]

Cc1nnc(SCC2=C(C(=O)O)N3C(=O)[C@@H](NC(=O)Cn4cnnn4)[C@H]3SC2)s1
inactive: [1] | [2] | [6] | [4]

CC(=O)Oc1cc(C(C)C)c(OCCN(C)C)cc1C
inactive: [1] | [5] | [4]
